Shown are actives, neighbours in structure and some others; about 9.5% of the full set was active somewhere.
Pf growth 48h – Primary qHTS for delayed death inhibitors of the malarial parasite plastid, 48 hour incubation | P. falciparum luciferase growth in erythrocytes, 48 h | Potency, µM (top dose mostly 28.7 µM), without a hit: at the highest dose activity change, negative = inhibition, most hits filed as inhibitors | hit rate 5.9% among 310,000 | AID 504832, 2011; also: % is scaled to controls: 0 for no effect and ±100 for the full control effect
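Erythrocytes infected with P. falciparum carrying an integrated firefly luciferase reporter (2% hematocrit, 0.1% parasitemia final) were exposed to compounds in RPMI 1640 with 0.5% Albumax at 37 C, 5% CO2. Growth inhibition was scored as reduced luminescence.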
NS1 function inh – qHTS Assay for Inhibitors of Influenza NS1 Protein Function; hit rate 0.4% among 270,000; AID 2326, 2010; Potency, µM (top dose mostly 46.1 µM), for inactives: at the highest dose activity, positive = more growth; calls by dose curve; also: actives are rising curves; nearly all actives have a fitted effect of over 50% in size
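OD600 was taken as the measure of yeast growth restored by compound in an NS1-expressing S. cerevisiae strain. Cells had been washed out of glucose medium and diluted 1:100 into galactose -URA medium, pH 6.0.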
SARS PLP yeast – qHTS of Yeast-based Assay for SARS-CoV PLP. Potency, µM (highest dose often 32.9 µM), for inactives: at the top dose activity, positive = growth rescue, usual class: activators. hit rate 0.19% among 330,000. S. cerevisiae expressing SARS-CoV PLpro, growth rescue; calls by dose curve; also: 0% is about no effect; nearly all actives have a fitted effect of over 55% in size
RE007 growth inh – qHTS Assay for Inhibitors of the HIV-1 protein Vpr. S. pombe RE007 Vpr strain, BacTiter-Glo ATP luminescence, 24 h. Potency, µM (doses to about 92.2 µM), for inactives: at the top dose activity change, negative = less growth, actives largely listed as inhibitors. hit rate 0.21% among 360,000; active = well fitted falling curve with a large enough effect; inconclusive = small, poorly fitted or top-dose-only effect; inactive = no such curve, though single readings can be large or run the other way; also: % is scaled to controls: 0 for no effect and ±100 for the full control effect; nearly all actives have a fitted effect of over 50% in size
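Fission yeast strain RE007, carrying one chromosomally integrated HIV-1 vpr copy, was seeded at OD 0.01 in PMG+AL medium with 23 nL pinned compound. After 24 h at 30 °C and 99% humidity, viability was read by BacTiter-Glo luminescence.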
Pf growth 96h – Primary qHTS for delayed death inhibitors of the malarial parasite plastid, 96 hour incubation; P. falciparum luciferase reporter growth, 96 h; Potency, µM (top dose mostly 28.7 µM), without a hit: at the top dose activity change, negative = inhibition, actives largely listed as inhibitors; hit rate 6.9% among 320,000; AID 504834, 2011; also: % is scaled to controls: 0 for no effect and ±100 for the full control effect
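Erythrocytes infected with luciferase-expressing P. falciparum were dispensed at 2% hematocrit and 0.05% parasitemia (final), then incubated with compounds 96 hours at 37 C in 5% CO2. Luminescence after detection reagent addition reported growth.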
Starred values were filed as active, the others as inactive; ? = inconclusive; · = no result shown; [ ] = remark or other dose. Unless noted, calls follow the shape of the dose curve; as a rule, active = well fitted inhibition curve with a large enough effect; inconclusive = small, poorly fitted or top-dose-only effect, or another doubt; inactive = no such curve, though single readings can be large or run the other way. Potency is read from the fitted curve at half-maximal effect.

SMILES	Pf growth 48h	NS1 function inh	SARS PLP yeast	RE007 growth inh	Pf growth 96h
Cc1ccccc1CSc1ccc(S(=O)(=O)N2CCCC2)cn1	·	·	-6%	1%	·
CC(C)(C)n1ncc2c(=O)n(CC(=O)N3CCCc4ccccc43)cnc21	-2%	-5%	-1%	20%	1.9µM*
NC(=O)C1CCN(C(=O)CNC(=O)c2ccc(F)cc2)CC1	·	·	0%	-17%	·
O=C(O)c1ccccc1C(=O)Nc1cc2c(cc1Br)-c1ccccc1C2=O	·	-3%	·	·	·
CC(C)C[C@H](NC(=O)c1nc[nH]c1C(=O)NC(c1ccccc1)c1ccccc1)C(=O)OCc1ccccc1	3.7µM*	?	1%	8%	2.9µM*
CCOC(=O)c1ccc(NC(=O)c2cn(-c3ccccc3)nc2-c2ccncc2)cc1	4.1µM*	16%	-10%	-4%	0%
Cc1ccn2cc(-c3ccc(NS(=O)(=O)c4ccccc4)cc3)nc2c1	13µM*	3%	17%	-7%	-14%
CC(NC(=O)c1cccs1)C(c1cccs1)N1CCOCC1 (stereo not given)	-20%	2%	-12%	2%	2.6µM*
Cn1c(=O)n(Cc2ccccc2)c(=O)c2c1nc1n2CCCN1Cc1ccccc1	?	-59%	6%	-8%	?
CCc1ccc(C2=NN(S(C)(=O)=O)C(c3cccs3)C2)cc1 (stereo not given)	·	-4%	-17%	-14%	0.29µM*
CN1CCN(C2=C(Cl)C(=O)N(c3ccc(Cl)cc3)C2=O)CC1	?	0%	-4%	-3%	·
COc1ccc(NC(=O)C2CCCN2S(=O)(=O)c2cccc3nsnc23)c(OC)c1 (stereo not given)	?	11%	4%	-2%	10µM*
O=[N+]([O-])c1ccc(-c2cnc(NO)nc2)cc1	12µM*	9%	-20%	21%	?
CCN1CCc2c(OCC(=O)Nc3ccc4c(c3)OCCO4)cccc2C1=O	-40%[1.15 µM]	0%	-1%	·	6.6µM*
CCS(=O)(=O)N1CCC(C(=O)NCc2ccc(F)cc2Cl)CC1	1%	-7%	7%	-8%	?
CCOC(=O)c1ccc2c(c1)nc(COc1ccc(OC)cc1)n2CC	·	-79%	0%	-9%	9.3µM*
Cc1ccccc1OCC(O)CN(CCO)Cc1ccccc1 (stereo not given)	?	·	1%	-5%	?
Cc1ccc2nc(-c3ccncc3)cc(C(=O)N3CCOCC3)c2c1	-17%	-12%	-2%	-7%	10µM*
CC1Cc2nc(SCC(N)=O)n(Cc3ccccc3)c(=O)c2S1 (stereo not given)	?	10%	6%	21%	?
CC(Sc1nnnn1C)C(=O)Nc1cc(S(=O)(=O)N2CCCCC2)ccc1Cl (stereo not given)	?	·	-1%	1%	?
Cc1ccc(CN(C)C(=O)c2ccccc2NC(=O)c2ccccc2)o1	?	·	-15%	-7%	?
CCOc1ccc(N(CC(=O)Nc2ccc(OC)cc2)S(=O)(=O)c2c(C)noc2C)cc1	·	-2%	3%	5%	6.6µM*
C=CCOC(=O)C1=C(C)NC(SCC(=O)Nc2nccs2)=C(C#N)C1c1cccs1 (stereo not given)	4.7µM*	24%	-7%	-1%	4.1µM*
O=C(OCC(=O)N1CCCc2ccccc21)c1c(F)cccc1F	39%	·	1%	2%	-8%
CCOc1cc(C2CC(=O)c3c(ccc4ccccc34)N2)ccc1O (stereo not given)	1%	20%	-4%	-5%	1µM*
SMILES	Pf growth 48h	NS1 function inh	SARS PLP yeast	RE007 growth inh	Pf growth 96h
CN(C)c1ccc(NC(=O)C2C3C=CC(C3)C2C(=O)O)cc1 (stereo not given)	2.6µM*	8%	0%	-18%	?
NCC(=O)NC1(C(=O)O)CCCC1	·	-6%	·	·	·
O=C1NN=C(c2ccc(Cl)cc2)CC1c1cccc(Br)c1 (stereo not given)	4.1µM*	4%	-14%	3%	12%
FC(F)(F)c1ccc(NCCc2ccccc2)nc1	26%	-9%	-3%	5%	-25%
COc1ccc(Nc2nnc(-c3ccc(O)cc3)c3ccccc23)cc1C(N)=O	-23%	-9%	1%	-7%	?
Cc1cc(C(=O)Nc2c(C)n(C)n(-c3ccccc3)c2=O)on1	·	3%	-12%	-6%	4.7µM*
CCNc1nc(N)nc(Oc2ccc(C(=O)OC)cc2)n1	153%	-5%	1%	14%	0.26µM*
c1ccc(C(c2cccc3c2ccc2ccccc23)[C@H](c2ccccc2)c2cccc3c2ccc2ccccc23)cc1 (stereo not given in full)	·	8%	·	·	·
O=C(NCCS(=O)(=O)N1CCCCC1)c1ccc2c(c1)OCO2	11%	·	0%	15%	1%
COc1ccccc1NC1CCCCC1NS(=O)(=O)c1ccccc1 (stereo not given)	-13%	11%	7%	1%	?
O=C(C[C@H]1C/C=C\CCC(=O)O[C@@H](c2ccccc2)CNC1=O)NCCO	·	·	5%	-1%	·
COc1ccc(-n2nc(C(=O)NCC(=O)N3CCCC3)c3ccccc3c2=O)cc1	5%	7%	-3%	-19%	?
COc1ccc(NC(=O)C(c2ccc(C#N)cc2)n2c(=O)c(-c3cc4ccccc4[nH]3)nc3ccccc32)cc1 (stereo not given)	·	·	·	1%	·
Cc1nn(-c2ccc(Cl)cc2)c2[nH]c(=O)c(CNCc3ccc4c(c3)OCO4)cc12	0.37µM*	-19%	-5%	-17%	121%
CCOC(=O)c1c(S(=O)(=O)NCC(=O)Nc2cccc(C)n2)c(C)n(C)c1C	-9%	-17%	?	1%	0%
Cc1nn(-c2ccccc2)c2ncc(C(=O)c3cc(Cl)ccc3O)cc12	1.9µM*	12%	-26%	?	2.6µM*
Cc1nn(CC(=O)Nc2ccc(C(=O)N3CCCCC3)cc2)c(=O)c2ccccc12	25%	-1%	5%	16%	·
Cn1cnnc1SCC(=O)c1ccc(OC(F)F)cc1	·	-3%	-14%	5%	-4%
O=C(c1ccc(CS(=O)c2ccccc2Cl)o1)N1CCN(c2ccccn2)CC1 (stereo not given)	-9%	-11%	3%	-15%	?
COc1ccc(N2C(=O)c3cccc4c(N(C)CCO)ccc(c34)C2=O)cc1	10µM*	20%	-5%	3%	22%
CCN(CC)c1ccc2cc(S(=O)(=O)c3ccc(Cl)cc3)c(=O)oc2c1	?	5%	10%	10%	13µM*
O=C(COC(=O)c1ccccc1N1C(=O)C2C3CCC(C3)C2C1=O)c1ccccc1 (stereo not given)	16%	-9%	-3%	-7%	2.3µM*
CCn1c(CCNC(=O)c2cccs2)nnc1SCC(=O)Nc1nc(-c2ccccc2)cs1	12µM*	0%	8%	17%	?

Screening data as filed in PubChem.
